TbREL1 primary: TbREL1 inhibition, primary screen. TbREL1 RNA ligation, FRET fluorescence. AID 1117264. actives 0.49% (n = 89,000). P86926. inhibition, % at 9.66 µM;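 active = inhibition above the mean inhibition across all screened compounds plus 3 SD, cut at about 11% in these data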
Target sequence (P86926 whole entry, looked up): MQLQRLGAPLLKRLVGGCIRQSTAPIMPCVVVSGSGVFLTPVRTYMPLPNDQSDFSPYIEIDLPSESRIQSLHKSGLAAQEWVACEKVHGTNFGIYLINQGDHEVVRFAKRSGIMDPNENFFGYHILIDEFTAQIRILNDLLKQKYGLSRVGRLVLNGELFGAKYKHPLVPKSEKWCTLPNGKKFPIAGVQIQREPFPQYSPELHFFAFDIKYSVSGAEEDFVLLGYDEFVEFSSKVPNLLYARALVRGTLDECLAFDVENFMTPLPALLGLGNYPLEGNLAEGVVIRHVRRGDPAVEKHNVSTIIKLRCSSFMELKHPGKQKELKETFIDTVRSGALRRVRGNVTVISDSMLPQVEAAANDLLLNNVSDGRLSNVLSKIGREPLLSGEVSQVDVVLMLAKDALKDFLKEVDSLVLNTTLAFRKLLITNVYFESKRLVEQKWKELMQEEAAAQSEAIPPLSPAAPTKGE
TbREL1 confirm: TbREL1 inhibition, confirmation; inhibition, % at 9.66 µM; shares compounds with TbREL1 primary; actives 37% (n = 390); TbREL1 RNA ligation, FRET fluorescence;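 active = mean inhibition across replicates above a set limit taken from the earlier primary screen, cut at about 11% in these data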
Each line names hits and unclear results; the compound was inactive in the other large screens (follow-up assays come after a bar, where shown). Many of the other results were omitted from the sample, so hits are more common in it than they were.

O=C(CCN1CCOCC1)N/N=C/c1cc(Br)cc(Br)c1O	none
COC(=O)[C@]12C[C@H](CC(=O)N3CCC(c4ccccc4)CC3)C(=O)N(Cc3ccccc3)C1=C[C@H](COCc1ccccc1)O[C@@H]2C	none
O=C(CNS(=O)(=O)c1ccccc1)N1CCN(c2ccccn2)CC1	none
COc1ccc(-c2cc(C(=O)NN=Cc3ccccc3[N+](=O)[O-])[nH]n2)cc1	none
CC(C)C[C@H](NC1(C(=O)NC2CCCCC2)CCN(C)CC1)C(=O)NCC(c1ccccc1)c1ccccc1	TbREL1 primary 17 | TbREL1 confirm 18
COC(=O)C1=C(C)N(Cc2ccccc2C(F)(F)F)C(=NCc2ccc(C(F)(F)F)cc2)NC1c1ccc(Cl)cc1 (stereo not drawn)	TbREL1 primary 12 | TbREL1 confirm 18
COC(=O)CN1CCN(C(=O)c2csc(-c3ccccc3)n2)CC1	none
COc1ccc(Cl)cc1S(=O)(=O)N1CCCC(C(=O)NCc2ccccn2)C1 (stereo not drawn)	none
O=C(OCc1ccccc1)[C@H](Cc1ccccc1)NC(=O)[C@@H]1CC=C[C@@H]2CCN(Cc3ccccc3)C(=O)[C@@H]21	none
CC(C)(C)c1csc(NC(=O)Cn2c(=O)oc3ccccc32)n1	none
COC(=O)C1=C(C)N(CCCC(=O)O)C(=O)NC1c1ccc2c(c1)OCO2 (stereo not drawn)	none
Cn1c(COc2ccccc2)nnc1SCC(=O)Nc1ccc(OCc2ccccc2)cc1	none
CN1CCCN(C(=O)CN2C(=O)CC(C)(C)S(=O)(=O)c3ccccc32)CC1	none
O=C1CCC[C@H]2C[C@H](NCc3cccc(Cl)c3)CC[C@]23CCCN13	none
COc1ccccc1C(CC(=O)c1ccccc1)C(=O)c1ccccc1 (stereo not drawn)	TbREL1 primary 11 | TbREL1 confirm inactive
O=C(NC1CCCCN(Cc2ccc(Cl)cc2)C1=O)c1cccc(C(F)(F)F)c1 (stereo not drawn)	none
CCCCNCCCOc1cc(Cl)ccc1Cl	none
CCCCC(=O)N(Cc1ccccc1)c1ccccc1C(=O)Nc1cc(OC)ccc1OC	none
COC(=O)C1=C(C)N(Cc2ccc(C(F)(F)F)cc2)C(=NCc2ccccc2C(F)(F)F)NC1c1cccc(Cl)c1 (stereo not drawn)	TbREL1 primary 16 | TbREL1 confirm 20
COc1ccccc1C(C(=O)c1ccccc1)c1ccc2ccccc2c1 (stereo not drawn)	none
COC(=O)[C@]12C[C@H](CC(=O)NCCC(C)C)C(=O)N(Cc3cccc4ccccc34)C1=C[C@H](C(C)(C)C)O[C@@H]2C	none
COC(=O)C1=C(C)N(Cc2ccccc2)C(=S)NC1c1ccc(Cl)cc1 (stereo not drawn)	none
Nc1[nH]c2cc(C(F)(F)F)ccc2c1C(=O)N1CCN(CCc2ccccc2)CC1	none
COCCCNCCOc1ccc(C)cc1[N+](=O)[O-]	none
OC(COC(c1ccc(Cl)cc1)c1ccc(Cl)cc1)CN1CCCC1 (stereo not drawn)	none
CN(C)CCCN(C(=O)c1ccc(S(=O)(=O)N(C)C2CCCCC2)cc1)c1nc2ccc(F)cc2s1	TbREL1 primary 11 | TbREL1 confirm inactive
CCN(C(=O)COC(=O)c1ccc(Sc2ncn[nH]2)c([N+](=O)[O-])c1)c1ccccc1	none
CC1(C)CC(=O)N(CC(=O)N2CCN(c3ccc(F)cc3)CC2)c2ccccc2S1(=O)=O	none
CCOC(=O)N[C@@H](Cc1cccnc1)C(=O)N1CCC[C@H]1C(=O)NCCc1ccccc1Cl	none
CCCCCC[N+](C)(C)CC/C=C1/c2ccccc2Sc2ccc(Cl)cc21	TbREL1 primary 14 | TbREL1 confirm 14
CC1CCC2(CC1)CCC2NCc1ccc(Cl)c(Cl)c1 (stereo not drawn)	none
Nc1nc2c(ncn2[C@@H]2O[C@H](C(=O)N[C@@H](Cc3ccccc3)C(=O)NCc3ccc4c(c3)OCO4)[C@@H](O)[C@H]2O)c(=O)[nH]1	none
Cc1ccc(NC(=S)NNC(=O)CSc2nc3sc4c(c3c(=O)n2-c2ccccc2)CCCC4)cc1	none
O=C(c1cc(F)cc(F)c1)N1CCCC(c2nc(-c3cccs3)no2)C1 (stereo not drawn)	none
CC(C)(C)OC(=O)NC1CCN(c2nc(-c3ccc(Br)cc3)cs2)CC1	none
COC(=O)CN(c1cc(Cl)ccc1OC)S(=O)(=O)c1ccc(C)cc1	none
CC(C)C[C@H](NC1(C(=O)NC2CCCCC2)CCCCC1)C(=O)NCC(c1ccccc1)c1ccccc1	none
Cc1ccc(-c2c[n+](Cc3ccc(Cl)c(Cl)c3)c3n2CCC3)cc1	TbREL1 primary 13 | TbREL1 confirm inactive
COC(=O)C1=C(C)N(Cc2ccccc2)C(=NCc2ccccc2)N[C@H]1c1cccc(F)c1	TbREL1 primary 14 | TbREL1 confirm 15
CC(C)(C)OC(=O)N1CCC(N[C@@H](Cc2ccccc2)C(=O)NCC(c2ccccc2)c2ccccc2)(C(=O)NC2CCCCC2)CC1	none
O=C(Nc1cccc(F)c1)c1ccc(S(=O)(=O)N2CCOCC2)cc1	none
CN(C)CCCN(C(=O)c1ccc(C(=O)c2ccccc2)cc1)c1nc2ccc(F)cc2s1	TbREL1 primary 14 | TbREL1 confirm inactive
Cc1ccc(C[n+]2cc(-c3ccc(Cl)cc3)n3c2CCC3)cc1	none
COC(=O)[C@]12C[C@H](CC(=O)NCCCCc3ccccc3)C(=O)N(Cc3ccc(Cl)cc3Cl)C1=C[C@H](C(C)C)O[C@@H]2C1CC1	none
CCOc1ccc(-n2c(SCc3ccc(C#N)cc3)nnc2-c2ccco2)cc1	none
COc1cccc(C(=O)Nc2ccccc2F)c1	none
C[C@H]1[C@@H](N(C)Cc2cccs2)CC[C@@]23CCCN2C(=O)CCC[C@@H]13	none
CSc1nc(-c2ccccc2)nn1S(=O)(=O)c1ccc(Cl)cc1	TbREL1 primary 11 | TbREL1 confirm inactive
CCOC(=O)[C@]12CCCC=C1N(CCCOC)C(=O)[C@@H]2CC(=O)NCCc1ccccc1OC	none
Cc1cc(-c2n[nH]c(=S)n2N=Cc2cccc(Oc3ccccc3)c2)n[nH]1	none
COC(=O)C1=C(C)N(Cc2ccccc2)C(=NCCc2c[nH]c3ccccc23)N[C@H]1c1cccc(F)c1	none
CCn1c(SCC(=O)NN=Cc2c[nH]c3ccccc23)nc2ccccc21	none
CCn1c2ccccc2c2cc(NC(=O)COC(=O)c3ccc(F)cc3F)ccc21	none
C#CCNC(=O)C[C@H]1C(=O)N(CCCOC)C2=CCCCC[C@]21C(=O)OC	none
CCCCCCCCN1C(=O)[C@@H](CC(=O)NCc2cccc(C(F)(F)F)c2)C[C@@]2(C(=O)OC)C1=C[C@H](COCc1ccccc1)O[C@@H]2C	none
Cc1ccc(NC(=O)C2CCN(c3nnc(-n4cccc4)s3)CC2)c(C)c1	none
O=C(CCNc1ccc(Cl)cc1)c1cccs1	none
O=C(N/N=C/c1sc(N2CCOCC2)nc1-c1ccccc1)c1ccccc1O	none
COc1ccc(C2C(C(=O)N3CCN(c4ccccc4Cl)CC3)CC(=O)N2c2ccc(OC)cc2)cc1 (stereo not drawn)	none
Cc1ccccc1N(C)C(=O)Cn1nnc(-c2ccccc2F)n1	none
COc1ccc(-n2c(COc3ccccc3)nnc2SCC(=O)Nc2ccc(OCc3ccccc3)cc2)cc1	none
COC(=O)C1=C(C)N(Cc2ccccc2C(F)(F)F)C(=NCc2ccc3c(c2)OCO3)NC1c1cccc(Cl)c1 (stereo not drawn)	TbREL1 primary 14 | TbREL1 confirm 14
O=C(N/C(=N\O)c1ccccc1)Nc1ccc(Cl)cc1	none
O=C1NCCN1CCN1CCC(c2cn(-c3ccc(F)cc3)c3ccc(Cl)cc23)CC1	none
Nc1ccc(-c2nc3ccc(N)cc3[nH]2)cc1	TbREL1 primary 18 | TbREL1 confirm 36
O=[N+]([O-])c1ccc(N2CCCC2)cc1NC1CC1	none
COc1ccc(CC(N)c2csc(NC(=O)Nc3cccc(C(F)(F)F)c3)n2)cc1 (stereo not drawn)	none
CN(C)CCCN(C(=O)c1ccc(S(=O)(=O)N(C)C2CCCCC2)cc1)c1nc2ccc(Br)cc2s1	TbREL1 primary 16 | TbREL1 confirm inactive
CN1C2=N[C@@H](c3ccc4c(c3)OCO4)CC(=O)N2/C(=C\c2ccccc2)[C@@H]1c1ccccc1	none
O=C(O)CN1C(=O)SC(Nc2ccc(Cl)cc2)C1=O (stereo not drawn)	TbREL1 primary 11 | TbREL1 confirm inactive
CN(c1cccnc1)c1ccc(NC(=O)Cc2c[nH]c3ccccc23)cc1Br	none
Cc1cccc(CCNC(=O)c2ccc3c(c2)ncn3C2CCCCC2)c1	none

High-throughput results (PubChem)
